Reference: ChEMBL document CHEMBL1157539, “Thousands of chemical starting points for antimalarial lead identification” (Nature, 2010)

How the values were obtained:
Type in all cases: functional
Plasmodium falciparum [1] = assay: GSK_TCMDC: Inhibition of Plasmodium falciparum 3D7 in whole red blood cells, using parasite LDH activity as an index of growth. Test compounds present at 2uM
Plasmodium falciparum [2] = assay: GSK_TCMDC: Inhibition of Plasmodium falciparum Dd2 in whole red blood cells, using parasite LDH activity as an index of growth. Test compounds present at 2uM
HepG2 = assay: GSK_TCMDC: Percent inhibition of human HepG2 cell line. Test compounds present at 10uM.

SMILES | Inhibition (Plasmodium falciparum [1]) | Inhibition (Plasmodium falciparum [2]) | Inhibition (HepG2)
Cc1[nH]c(C)c(-c2ccc(-c3ccc4c(c3)OCO4)nc2)c(=O)c1Br | 96% | 96% | 0%
CCOC(=O)CNC(=O)c1cc(=O)c2ccccc2o1 | 99% | 0% | 22%
Cc1c(S(=O)(=O)Nc2ccc3ccn(CCN(C)C)c3c2)sc2ccc(Cl)cc12.Cl | 98% | 94% | 15%
COc1ccc(-c2cncc3ccc(C(=O)NCCCn4ccnc4)nc23)cc1 | 95% | 99% | 28%
O=C(/C=C/c1ccc(Cl)c(Cl)c1)N1CCN(C(=O)Nc2ccc(F)c(Cl)c2)CC1 | 97% | 87% | 19%
COc1ccc2ncc(F)c([C@@H](O)CN3CCC(NCc4ccc5c(c4)NCCS5)CC3)c2n1.Cl | 99% | 69% | 77%
Cl.OC(CNCCCCCCNCC(O)c1ccc(Cl)c(Cl)c1)c1ccc(Cl)c(Cl)c1 (stereo not drawn) | 90% | 17% | 99%
CCN(CC(C)O)C(=O)c1ccc(-c2ccc(-c3nc4cccc(C)c4[nH]3)cc2)cc1 (stereo not drawn) | 94% | 13% | 18%
CS(=O)(=O)CCNCc1cc(-c2cc3ncnc(Nc4ccc(OCc5cccc(F)c5)c(Cl)c4)c3s2)cs1 | 99% | 48% | 8%
Cc1cc(Nc2ccccc2)nc(Nc2ccccc2C)n1.Cl | 85% | 27% | 8%
Cn1nccc1C(=O)NCCNCc1cccc(-c2ccc(-c3nc4ccccc4[nH]3)s2)c1.O=C(O)C(F)(F)F | 100% | 94% | 22%
Cc1cc(Nc2nc(NCc3cccnc3)nc3ccccc23)n[nH]1 | 100% | 33% | 11%
Cc1cc(N[C@@H](Cc2ccccc2)C(=O)NCc2cccs2)nc(NCCOc2ccccc2)n1.O=C(O)C(F)(F)F | 93% | 31% | 2%
COc1cccc(-c2ccc3c(-c4cccc(S(C)(=O)=O)c4)cnc(N)c3c2)c1 | 96% | 21% | 45%
CCN(CC)Cc1cc(Nc2ccnc3cc(Cl)ccc23)ccc1O.Cl.Cl.Cl | 100% | 99% | 0%
CN(C)CCn1c(=N)n(CC(O)c2ccc(Cl)c(Cl)c2)c2ccccc21.Cl (stereo not drawn) | 99% | 6% | 20%

SMILES | Inhibition (Plasmodium falciparum [1]) | Inhibition (Plasmodium falciparum [2]) | Inhibition (HepG2)
Cc1cccc(C(=O)N2CCN(Cc3cccc(NC(=O)c4ccco4)c3)CC2)c1.O=C(O)C(F)(F)F | 94% | 79% | 7%
CCOc1cc(C(=O)NC2CCN(Cc3ccccc3)C2)ccc1-c1nc2cc(Cl)ccc2[nH]1 (stereo not drawn) | 98% | 60% | 7%
CCNc1cc(C(=O)N[C@@H](Cc2ccccc2)[C@H](O)CN[C@@H](C)c2ccccc2)cc(N2CCCC2=O)c1 | 98% | 96% | 7%
CC(=O)Nc1nc(C(=O)Nc2ccc(-c3cccc(-c4nc5cccc(C)c5[nH]4)c3)cc2)cs1 | 100% | 73% | 100%
Cc1cccc2[nH]c(-c3cc(-c4cn[nH]c4)cnc3N)nc12 | 100% | 93% | 37%
CCNc1cc(C)nc(Nc2ccc(NS(=O)(=O)c3ccccc3)cc2)n1 | 100% | 54% | 41%
FC(F)(F)c1cccc(Nc2nc(-c3ccccc3)nc3ncccc23)c1 | 97% | 97% | 17%
CCCCCCn1c(Sc2ccc(C#N)c([N+](=O)[O-])c2)nnc1-c1cccs1 | 97% | 60% | 26%
COc1ccc2nccc([C@@H](O)CN3CCC(NCc4cc5ccccc5[nH]4)CC3)c2c1.CS(=O)(=O)O | 92% | 41% | 75%
CCC[C@@H]([C@@H](CC1CCCCC1)C(=O)N[C@H](C(=O)Nc1ccccn1)[C@H](C)CC)N(O)C=O | 96% | 87% | 24%
CCCn1c(Sc2ccc(C#N)c([N+](=O)[O-])c2)nnc1-c1ccc(OC)cc1 | 94% | 95% | 0%
Cc1cc(NCCC(=O)NCc2cccc(F)c2)nc(NCCc2ccc(F)cc2)n1.O=C(O)C(F)(F)F | 89% | 2% | 0%
COCCNCc1cccc(-c2ccc(CNC3CCN(Cc4ccccc4)CC3)cc2)c1.O=C(O)C(F)(F)F | 100% | 97% | 34%
O=C(O)C[C@H](NC(=O)CCCNC(=O)c1cccc(-c2ccc(Cl)c(Cl)c2)c1)C(=O)O | 91% | 0% | 5%
CN(C)CCOc1cc(O)c2c(c1)OC(C)(C)C=C2c1cccs1 | 99% | 10% | 29%
